PAFAH1B3 inh: PAFAH1B3 enzyme inhibitors, primary screen, biochemical, fluorescence polarization, human. recombinant PAFAH1B3, FP-rhodamine probe. 340,000 compounds, 0.28% hits. inhibition, % at 3.39 µM;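 active means inhibition above the screen-wide average of all tested compounds plus 3 SD, cut at about 25% in these data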
Target sequence (Q15102 whole entry, looked up): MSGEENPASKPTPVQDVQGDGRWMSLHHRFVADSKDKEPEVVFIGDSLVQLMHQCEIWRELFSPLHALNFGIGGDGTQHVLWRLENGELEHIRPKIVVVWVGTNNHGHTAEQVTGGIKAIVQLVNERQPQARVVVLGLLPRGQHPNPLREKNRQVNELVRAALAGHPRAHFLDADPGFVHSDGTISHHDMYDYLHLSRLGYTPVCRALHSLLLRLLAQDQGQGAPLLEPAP
ZTA counter: blocks Epstein-Barr virus ZTA, an EBNA-1 counter-screen. ZTA-DNA binding, fluorescence polarization. inhibition, % at 11 µM. 320,000 compounds, 0.15% hits. AID 2234; in the data active means inhibition above about 33%
EBNA-1 inh: EBNA-1 DNA-binding inhibitors, primary screen, biochemical, fluorescence polarization. 300,000 compounds, 0.34% hits. AID 1950, 2009. inhibition, % at 14.8 µM; in the data active means inhibition above about 28%
pPAFAH FP inh: pPAFAH enzyme inhibitors, primary screen, biochemical, fluorescence polarization, human; Platelet-activating factor acetylhydrolase (Homo sapiens), Q13093; recombinant pPAFAH, FP-rhodamine probe fluorescence polarization; inhibition, % at 3.39 µM; 330,000 compounds, 1.5% hits;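 active means inhibition above the mean inhibition across the screen plus 3 SD, cut at about 25% in these data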;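 further: inhibitors block binding of the rhodamine activity-based probe so polarization drops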
Target sequence (Q13093 whole entry, looked up): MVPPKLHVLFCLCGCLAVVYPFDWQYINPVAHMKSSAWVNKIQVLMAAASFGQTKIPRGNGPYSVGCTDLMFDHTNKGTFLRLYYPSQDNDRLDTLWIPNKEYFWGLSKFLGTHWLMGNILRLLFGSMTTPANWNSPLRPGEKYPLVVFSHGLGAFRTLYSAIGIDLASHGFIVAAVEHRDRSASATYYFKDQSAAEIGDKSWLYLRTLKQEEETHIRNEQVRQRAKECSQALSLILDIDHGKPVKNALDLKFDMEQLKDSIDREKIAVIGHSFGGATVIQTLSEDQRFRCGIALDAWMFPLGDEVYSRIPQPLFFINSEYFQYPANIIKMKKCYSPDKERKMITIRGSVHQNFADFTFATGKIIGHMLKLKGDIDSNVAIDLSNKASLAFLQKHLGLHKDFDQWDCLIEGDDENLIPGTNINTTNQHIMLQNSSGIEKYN
PAFAH1B2 inh: PAFAH1B2 enzyme inhibitors, primary screen, biochemical, fluorescence polarization, human | Platelet-activating factor acetylhydrolase IB subunit alpha2 (Homo sapiens), P68402 | recombinant PAFAH1B2, FP-rhodamine activity probe | inhibition, % at 3.39 µM | 340,000 compounds, 1.2% hits | AID 492953, 2010;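 active means inhibition above the mean of all tested compounds plus 3 SD, cut at about 24% in these data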
PAFAH2 FP inh: PAFAH2 enzyme inhibitors, primary screen, biochemical, fluorescence polarization, human | Platelet-activating factor acetylhydrolase 2, cytoplasmic (Homo sapiens), Q99487 | recombinant PAFAH2, FP-rhodamine activity probe | inhibition, % at 3.39 µM | 340,000 compounds, 0.99% hits | AID 492956, 2010;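 active means inhibition above the mean over all tested compounds plus 3 SD, cut at about 30% in these data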;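 further: inhibitors block probe labeling of enzyme so polarization drops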
Numbers stand for hits. Compounds with a hit are over-represented: about 2.9% of the library has one in this group of screens.

Results for Cc1ccc(C)c(NC(=O)C2CCCN(S(=O)(=O)c3c(C)noc3/C=C/N(C)C)C2)c1 (configuration not stated) ?
PAFAH1B3 inh: inactive; ZTA counter: inactive; EBNA-1 inh: inactive; pPAFAH FP inh: inactive; PAFAH1B2 inh: inactive; PAFAH2 FP inh: inactive

Results for CC(=O)c1sc(N/N=C\c2c(O)ccc3ccccc23)nc1C ?
PAFAH1B3 inh: inactive; ZTA counter: inactive; EBNA-1 inh: inactive; pPAFAH FP inh: 34; PAFAH1B2 inh: inactive; PAFAH2 FP inh: inactive

What do the screens show for `Cc1cc(=O)[nH]c2ccc(S(=O)(=O)Nc3ccc(O)cc3)cc12`?
PAFAH1B3 inh: inactive; ZTA counter: inactive; EBNA-1 inh: inactive; pPAFAH FP inh: inactive; PAFAH1B2 inh: inactive; PAFAH2 FP inh: inactive

What do the screens show for `C=CCSc1nc(-c2ccccc2)c(C#N)c(=O)[nH]1`?
PAFAH1B3 inh: inactive; ZTA counter: inactive; EBNA-1 inh: inactive; pPAFAH FP inh: inactive; PAFAH1B2 inh: inactive; PAFAH2 FP inh: inactive

How did CC1CCc2cc(F)ccc2N1S(=O)(=O)c1ccc(Cl)nc1 (configuration not stated) do in these assays?
PAFAH1B3 inh: inactive; ZTA counter: inactive; EBNA-1 inh: inactive; pPAFAH FP inh: inactive; PAFAH1B2 inh: 29.0; PAFAH2 FP inh: inactive

How did CCN(CC)c1ccc(C(=O)OCC(=O)NCC2CCCO2)cc1 (configuration not stated) do in these assays?
PAFAH1B3 inh: inactive; ZTA counter: inactive; EBNA-1 inh: inactive; pPAFAH FP inh: 31.8; PAFAH1B2 inh: inactive; PAFAH2 FP inh: 72.6

How did Cc1ccccc1OCCn1cc(C(=O)O)c2ccccc21 do in these assays?
PAFAH1B3 inh: inactive; ZTA counter: inactive; EBNA-1 inh: inactive; pPAFAH FP inh: inactive; PAFAH1B2 inh: 24; PAFAH2 FP inh: inactive

Results for CN(C)c1ccc(N=Nc2ccc(S(=O)(=O)O)cc2)c2ccccc12 ?
PAFAH1B3 inh: inactive; ZTA counter: inactive; EBNA-1 inh: inactive; pPAFAH FP inh: 30; PAFAH1B2 inh: inactive; PAFAH2 FP inh: inactive

Results for CC(=O)Nc1ccc2nc(NS(=O)(=O)c3ccc(C)cc3)sc2c1 ?
PAFAH1B3 inh: inactive; ZTA counter: inactive; EBNA-1 inh: inactive; pPAFAH FP inh: 26.3; PAFAH1B2 inh: inactive; PAFAH2 FP inh: inactive

Results for Nc1ccccc1SCCS(=O)(=O)c1ccc(Cl)cc1 ?
PAFAH1B3 inh: inactive; ZTA counter: inactive; EBNA-1 inh: inactive; pPAFAH FP inh: inactive; PAFAH1B2 inh: 28; PAFAH2 FP inh: inactive

How did CC1=C(C#N)C(=O)N(C2CCS(=O)(=O)C2)C(=O)/C1=C\c1ccco1 (configuration not stated) do in these assays?
ZTA counter: 78.6; EBNA-1 inh: 63.2; pPAFAH FP inh: 92.9

How did COc1cccc(NC(=O)COC(=O)CC2CC3CCC2C3)c1 (configuration not stated) do in these assays?
PAFAH1B3 inh: inactive; pPAFAH FP inh: 34; PAFAH1B2 inh: inactive; PAFAH2 FP inh: 78

Results for O=C(O)CCN1C(=O)C2C3CC(C2C1=O)C1C(c2ccccc2)c2sc(=O)n(-c4ccccc4)c2SC31 (configuration not stated) ?
PAFAH1B3 inh: inactive; ZTA counter: inactive; EBNA-1 inh: inactive; pPAFAH FP inh: inactive; PAFAH1B2 inh: inactive; PAFAH2 FP inh: inactive

Results for C/C=C/C=C/[C@H]1Cc2cc(O)cc(O)c2O1 ?
ZTA counter: inactive; EBNA-1 inh: inactive; pPAFAH FP inh: 36

Results for COc1ccc(NC(=O)N2CCC(n3cnc4ccccc43)CC2)cc1 ?
PAFAH1B3 inh: inactive; ZTA counter: inactive; EBNA-1 inh: inactive; pPAFAH FP inh: inactive; PAFAH1B2 inh: inactive; PAFAH2 FP inh: inactive

What do the screens show for `O=C(COC(=O)C1CCCCC1)NCc1ccc(Cl)cc1`?
PAFAH1B3 inh: inactive; pPAFAH FP inh: inactive; PAFAH1B2 inh: inactive; PAFAH2 FP inh: inactive

Results for COc1ccc(OCCCC(=O)OCC(=O)Nc2ccc(Cl)cn2)cc1 ?
PAFAH1B3 inh: inactive; ZTA counter: inactive; EBNA-1 inh: inactive; pPAFAH FP inh: 26.4; PAFAH1B2 inh: inactive; PAFAH2 FP inh: inactive

What do the screens show for `Cc1ccc(S(=O)(=O)N2CCOCC2)cc1NC(=O)COc1ccccc1Cc1ccccc1`?
PAFAH1B3 inh: inactive; pPAFAH FP inh: 26; PAFAH1B2 inh: inactive; PAFAH2 FP inh: inactive

Results for O=C(N[C@@H](Cc1ccccc1)C(=O)OCc1ccccc1)c1nc[nH]c1C(=O)NCc1ccccc1 ?
PAFAH1B3 inh: inactive; ZTA counter: inactive; EBNA-1 inh: inactive; pPAFAH FP inh: 33; PAFAH1B2 inh: inactive; PAFAH2 FP inh: inactive

What do the screens show for `S=C(c1ccccc1)N(c1ccccc1)c1ccccc1`?
PAFAH1B3 inh: inactive; ZTA counter: inactive; EBNA-1 inh: inactive; pPAFAH FP inh: inactive; PAFAH1B2 inh: 37.5; PAFAH2 FP inh: inactive

Results for Cc1ccc(OCCNC(=O)c2ccccc2F)cc1 ?
PAFAH1B3 inh: inactive; ZTA counter: inactive; EBNA-1 inh: inactive; pPAFAH FP inh: inactive; PAFAH1B2 inh: inactive; PAFAH2 FP inh: inactive

Results for Cc1ccc(-c2csc(N3N=C(c4ccccc4)/C(=C\c4ccc(N(C)C)cc4)C3=O)n2)cc1 ?
ZTA counter: inactive; EBNA-1 inh: inactive; pPAFAH FP inh: 28

How did Cc1ccc(NC(=O)C2CCN(C(=O)c3ccco3)CC2)cc1C do in these assays?
PAFAH1B3 inh: inactive; ZTA counter: inactive; EBNA-1 inh: inactive; pPAFAH FP inh: inactive; PAFAH1B2 inh: inactive; PAFAH2 FP inh: inactive

Results for CCCCn1c(N)c(N(CCOC)C(=O)COC(=O)c2ccccc2NCCO)c(=O)[nH]c1=O ?
PAFAH1B3 inh: inactive; PAFAH1B2 inh: inactive; PAFAH2 FP inh: inactive

Results for COc1ccc(S(=O)(=O)N2CCCCC2)cc1NC(=O)[C@@H]1CCCN1C(=O)c1cccs1 ?
PAFAH1B3 inh: inactive; ZTA counter: inactive; pPAFAH FP inh: inactive; PAFAH1B2 inh: inactive; PAFAH2 FP inh: inactive

What do the screens show for `CC(C)(C)NC(=O)NC(=O)COC(=O)c1cccc(NS(=O)(=O)c2ccc(F)c(F)c2)c1`?
PAFAH1B3 inh: inactive; ZTA counter: inactive; EBNA-1 inh: inactive; pPAFAH FP inh: inactive; PAFAH1B2 inh: inactive; PAFAH2 FP inh: inactive

What do the screens show for `CC(=O)Nc1ccc(-c2csc(NC(=O)C3CC(=O)N(c4ccc5c(c4)OCCO5)C3)n2)cc1` (configuration not stated)?
PAFAH1B3 inh: inactive; ZTA counter: inactive; EBNA-1 inh: inactive; pPAFAH FP inh: inactive; PAFAH1B2 inh: inactive; PAFAH2 FP inh: inactive

Screens deposited in PubChem by The Scripps Research Institute Molecular Screening Center.
